Test [1] is described as follows: qHTS assay to identify small molecule agonists of the RXR signaling pathway - cell viability counter screen (AID 1159529). Note: nearly all actives have a fitted effect of over 50% in size. Note: potency is the fitted concentration of half-maximal effect. The method in brief:
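Tox21 10K compounds were tested for cytotoxicity against GeneBLAzer RXR-alpha HEK 293T cells grown in 2% charcoal-stripped FBS. Exposure lasted 16 hr at 37 C, 5% CO2; viability read by CellTiter-Glo luminescence.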
On the technique in general: Quantitative high-throughput screening tests each substance at several concentrations.

A short description of test [2]: qHTS assay to identify small molecule antagonists of the retinoid acid receptor (RAR) signaling pathway - cell viability counter screen (AID 1159551). Note: nearly all actives have a fitted effect of over 35% in size. Note: potency is the fitted concentration of half-maximal effect. The method in brief: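 C3RL4 RARE-luciferase line; cpds + retinol 1 uM final, 6 h, 37 C/5% CO2; CellTiter-Glo ATP luminescence, 30 min RT.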
Test [3] is described as follows: qHTS assay to identify small molecule antagonists of the retinoic acid receptor (RAR) signaling pathway (AID 1159552; note: nearly all actives have a fitted effect of over 50% in size; note: potency is the fitted concentration of half-maximal effect). The method in brief:
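Overnight-plated C3RL4 reporter cells get compound, then retinol to 1 uM final; plates sit 6 hr at 37 C, 5% CO2. A luciferase reagent is added and light output recorded after 30 min at room temperature.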

Test [4] is described as follows: qHTS assay to identify small molecule antagonists of the estrogen related receptor (ERR) signaling pathway from Tox21 library - cell viability counter screen (AID 1224834). Note: nearly all actives have a fitted effect of over 30% in size. Note: potency is the fitted concentration of half-maximal effect. The method, boiled down: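 Multiplexed viability counter screen in ERR cells: 17.5 h compound exposure at 37 C, CellTiter-Fluor added, 30 min at 37 C/5% CO2, fluorescence read.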
In test [5] the target is Luciferin 4-monooxygenase (Photinus pyralis) (UniProt P08659). Nature of the test: qHTS assay to identify small molecule inhibitors of firefly luciferase (AID 1224835). Note: nearly all actives have a fitted effect of over 25% in size. Note: potency is the fitted concentration of half-maximal effect. The method in brief: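 Quantitative HTS format; KM concentrations of both substrates. Purified P. pyralis FLuc activity quantified from luminescence images.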
Sequence of Luciferin 4-monooxygenase (Photinus pyralis) (P08659 whole entry, looked up): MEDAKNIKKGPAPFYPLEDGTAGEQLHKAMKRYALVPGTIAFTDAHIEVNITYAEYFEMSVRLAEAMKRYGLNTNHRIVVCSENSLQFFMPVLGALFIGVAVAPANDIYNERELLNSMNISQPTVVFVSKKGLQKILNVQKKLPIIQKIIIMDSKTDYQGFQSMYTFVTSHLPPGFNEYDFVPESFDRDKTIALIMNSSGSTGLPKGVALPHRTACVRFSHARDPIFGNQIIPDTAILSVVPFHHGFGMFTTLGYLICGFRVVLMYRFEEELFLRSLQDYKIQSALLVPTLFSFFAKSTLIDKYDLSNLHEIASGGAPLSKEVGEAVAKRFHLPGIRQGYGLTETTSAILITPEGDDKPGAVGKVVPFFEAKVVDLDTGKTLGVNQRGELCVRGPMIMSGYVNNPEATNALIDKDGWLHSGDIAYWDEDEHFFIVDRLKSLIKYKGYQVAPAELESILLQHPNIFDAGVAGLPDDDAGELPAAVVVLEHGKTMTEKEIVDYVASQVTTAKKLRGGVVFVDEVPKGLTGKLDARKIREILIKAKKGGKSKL
The nature of test [6]: qHTS assay to identify small molecule agonists of the constitutive androstane receptor (CAR) signaling pathway - cell viability counter screen (AID 1224836). Note: series mostly up to about 92 µM; nearly all actives have a fitted effect of over 45% in size. The method in brief:
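Fluorescence from CellTiter-Fluor indicates live cells after 23 h exposure. The human hepatoma line expresses hCAR and a CYP2B6-2.2kb reporter. Incubation medium contains 0.75 uM PK11195 (final).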

The nature of test [7]: qHTS assay to identify small molecule antagonists of the constitutive androstane receptor (CAR) signaling pathway - cell viability counter screen (AID 1224837). Note: nearly all actives have a fitted effect of over 45% in size. Note: potency is the fitted concentration of half-maximal effect. The method, boiled down:
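Read-out: CellTiter-Fluor fluorescence after 23 hr at 37 C/5% CO2. Cells: HepG2 double-stable for hCAR and CYP2B6-2.2kb. Compounds tested at 15 concentrations in the presence of CITCO, final concentration 50 nM.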

Test [8] deals with Nuclear receptor subfamily 1 group I member 3 (Homo sapiens) (UniProt Q14994). In words: qHTS assay to identify small molecule agonists of the constitutive androstane receptor (CAR) signaling pathway (AID 1224839).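 Note: HepG2 cells stably carrying human CAR and a CYP2B6 luciferase reporter; series mostly up to about 92 µM; nearly all actives have a fitted effect of over 15% in size.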 The method, boiled down: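 Stable hCAR/CYP2B6-2.2kb HepG2 line in DMEM with 10% FBS; compounds (15 concentrations) and 0.75 uM PK11195 final, 24 h at 37 C/5% CO2, then ONE-Glo luminescence after 30 min.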
Sequence of Nuclear receptor subfamily 1 group I member 3 (Homo sapiens) (Q14994 whole entry, looked up): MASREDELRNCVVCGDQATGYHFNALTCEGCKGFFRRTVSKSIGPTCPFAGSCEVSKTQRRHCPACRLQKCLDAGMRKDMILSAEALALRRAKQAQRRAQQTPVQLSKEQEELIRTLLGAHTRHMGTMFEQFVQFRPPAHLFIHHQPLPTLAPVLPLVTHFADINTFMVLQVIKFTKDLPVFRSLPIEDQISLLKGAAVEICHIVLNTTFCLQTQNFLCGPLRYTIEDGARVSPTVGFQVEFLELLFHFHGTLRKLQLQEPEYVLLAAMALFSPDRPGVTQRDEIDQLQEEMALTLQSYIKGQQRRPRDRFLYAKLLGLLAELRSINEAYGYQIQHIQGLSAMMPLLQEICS

The nature of test [9]: qHTS assay to identify small molecule antagonists of the estrogen related receptor signaling pathway with the pleiotropic PPARgamma coactivator (PGC) from Tox21 10K library - cell viability counter screen (AID 1224840; active = well fitted cell-killing curve with a large enough effect in the repeat runs, not every such curve was filed as active; note: nearly all actives have a fitted effect of over 40% in size; note: potency is the fitted concentration of half-maximal effect). The method in brief:
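Fluorescence read-out of CellTiter-Fluor viability reagent, added after cells had been exposed to compound in DMSO for 17.5 h at 37 C; 30 min development at 37 C/5% CO2. Cells: PGC/ERR line, 2,000/well.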

Test [10] is described as follows: qHTS assay to identify small molecule antagonists of the estrogen related receptor signaling pathway with the pleiotropic PPARgamma coactivator (PGC) from Tox21 10K library (AID 1224841; call rule not given here; note: actives are mostly falling curves and most rising ones were filed inactive; nearly all actives have a fitted effect of over 50% in size; note: potency is the fitted concentration of half-maximal effect). The method in brief:
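Luminescence read-out (One-Glo luciferase reagent, 30 min at room temperature) from PGC/ERR cells exposed to DMSO-dissolved test compounds for 18 h at 37 C; cells, 2,000 per well, had been preincubated 6 h before compound transfer.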

The nature of test [11]: qHTS assay to identify small molecule agonists of the estrogen related receptor signaling pathway with the pleiotropic PPARgamma coactivator (PGC) from Tox21 10K library (AID 1224842). Note: nearly all actives have a fitted effect of over 15% in size. The method, boiled down: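 PGC/ERR reporter cells (NTP line) were seeded 2,000 per well, rested 6 h at 37 C/5% CO2, then pin-dosed with compounds in DMSO for 18 h at 37 C; luciferase read by One-Glo luminescence after 30 min at room temperature.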

Test [12] addresses Thyrotropin receptor (Homo sapiens) (UniProt P16473). Nature of the test: qHTS assay to identify small molecule agonists of the thyroid stimulating hormone receptor (TSHR) signaling pathway (AID 1224843; calls by dose curve; note: nearly all actives have a fitted effect of over 45% in size). The method, boiled down:
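Using 15 concentrations per compound in triplicate, cAMP production was monitored in TSHR-HEK293 cells after 30 min compound incubation at RT; HTRF reagents followed, with fluorescence intensity recorded after 1 h.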

Test [13] is described as follows: qHTS assay to identify small molecule agonists of the retinoic acid receptor (RAR) signaling pathway (AID 1159553). The method in brief: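 RARE-luc C3RL4 cells; overnight attachment 37 C/5% CO2; compound (DMSO) 6 hr; luciferase reagent, 30 min RT; luminescence read-out.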
Test [14] is described as follows: qHTS assay to identify small molecule antagonists of the estrogen related receptor (ERR) signaling pathway - cell viability counter screen (AID 1224818). Note: series mostly up to about 46 µM. The method in brief: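 Fluorescence from CellTiter-Fluor, read 30 min after reagent addition at 37 C, measured viability of ERR cells exposed to compounds for 17.5 h. Cells had settled 6 h before dosing.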
Test [15] concerns the target Nuclear receptor subfamily 1 group I member 3 (Homo sapiens) (UniProt Q14994). In words: qHTS assay to identify small molecule antagonists of the constitutive androstane receptor (CAR) signaling pathway (AID 1224838).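 Note: HepG2 cells stably expressing hCAR with CYP2B6 luciferase reporter stimulated by CITCO; nearly all actives have a fitted effect of over 40% in size.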 Note: potency is the fitted concentration of half-maximal effect. The method in brief: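 Read-out: ONE-Glo luciferase luminescence after 30 min at room temperature. HepG2-CYP2B6-hCAR double-stable cells, compounds in 15-point titration plus 50 nM CITCO final, 24 h at 37 C/5% CO2.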

A short description of test [16]: qHTS assay to identify small molecule antagonists of the estrogen related receptor (ERR) signaling pathway (AID 1224819;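 note: luminescence from an ERR-driven luciferase reporter measured with One-Glo reagent; series mostly up to about 46 µM; nearly all actives have a fitted effect of over 50% in size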). The method in brief:
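Luminescence readout (One-Glo, 30 min, RT) of ERR cell line after 18 h compound exposure at 37 C; cells seeded 2,000/well, pre-incubated 6 h, compounds pinned from DMSO stocks.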

A short description of test [17]: qHTS assay to identify small molecule agonists of the estrogen related receptor (ERR) signaling pathway (AID 1224820). The method in brief:
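Following a 6 h settling period, 2,000 ERR cells per well receive DMSO-dissolved compounds by pin tool and incubate 18 h at 37 C; agonist activity is scored from One-Glo luminescence read 30 min post-addition.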

For test [18], the system named is estrogen-related receptor alpha (ERRalpha) with PGC-1alpha coactivator, human. Nature of the test: qHTS assay to identify small molecule antagonists of the estrogen related receptor signaling pathway with the pleiotropic PPARgamma coactivator (PGC) (AID 1224821; calls by dose curve). The method in brief:
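Screening used NTP's PGC/ERR cells, dosed via pin tool with compound in DMSO alongside positive and negative controls. After 18 h at 37 C, One-Glo reagent sat 30 min at room temperature before luminescence detection.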

Test [19] is described as follows: qHTS assay to identify small molecule antagonists of the estrogen related receptor signaling pathway with the pleiotropic PPARgamma coactivator (PGC) cell viability counter screen (AID 1224822; note: series mostly up to about 46 µM). The method in brief: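 Fluorescence read-out of CellTiter-Fluor after 30 min at 37 C; PGC/ERR cells, 2,000 per well, had been exposed to DMSO-dissolved compounds for 17.5 h following a 6 h pre-incubation.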

The nature of test [20]: qHTS assay to identify small molecule agonists of the estrogen related receptor signaling pathway with the pleiotropic PPARgamma coactivator (PGC) (AID 1224823). The method in brief:
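In this quantitative high-throughput screen, an 18 h, 37 C treatment of PGC/ERR cells with compounds in DMSO preceded a One-Glo luminescence read taken after 30 min at room temperature.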

Records with an inconclusive call do not appear. Unmarked numbers belong to inactive results. Active and inactive are the calls of the source. Unless noted, calls come from the whole dose curve; as a rule, active = well fitted curve in the direction sought with a large enough effect in the repeat runs; inconclusive = weak or mixed curves; inactive = no such curve, though single readings can be large; an effect the other way counts as inactive or inconclusive.
% is set by controls: 0 for no effect and ±100 for the full control effect.

Sequence of Thyrotropin receptor (Homo sapiens) (P16473 whole entry, looked up): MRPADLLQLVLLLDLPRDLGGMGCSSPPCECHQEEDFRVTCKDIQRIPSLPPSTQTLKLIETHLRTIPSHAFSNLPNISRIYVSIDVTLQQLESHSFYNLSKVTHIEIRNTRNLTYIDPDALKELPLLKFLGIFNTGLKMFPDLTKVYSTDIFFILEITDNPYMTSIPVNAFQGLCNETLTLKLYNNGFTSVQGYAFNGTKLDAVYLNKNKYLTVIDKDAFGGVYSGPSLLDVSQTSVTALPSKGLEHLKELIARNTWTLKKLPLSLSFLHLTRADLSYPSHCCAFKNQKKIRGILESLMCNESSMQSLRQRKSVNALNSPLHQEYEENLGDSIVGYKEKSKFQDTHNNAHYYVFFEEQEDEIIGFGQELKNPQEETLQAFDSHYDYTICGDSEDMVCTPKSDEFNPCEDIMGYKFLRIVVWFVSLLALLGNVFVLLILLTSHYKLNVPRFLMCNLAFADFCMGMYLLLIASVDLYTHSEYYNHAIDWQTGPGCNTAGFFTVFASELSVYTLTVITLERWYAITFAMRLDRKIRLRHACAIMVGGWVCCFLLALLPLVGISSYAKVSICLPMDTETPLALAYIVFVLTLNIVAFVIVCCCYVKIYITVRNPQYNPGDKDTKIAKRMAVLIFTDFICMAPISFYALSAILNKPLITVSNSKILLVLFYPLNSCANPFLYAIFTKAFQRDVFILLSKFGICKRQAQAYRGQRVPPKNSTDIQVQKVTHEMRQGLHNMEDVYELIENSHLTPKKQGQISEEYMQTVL

Take `COP(=O)(CCC(=O)NCO)OC`: the Potency entry in test [1], in test [2], in [3], in test [4], in test [5] and in test [6] was “inactive” throughout. The Potency result in test [7], in [8], in [9], in test [10], in test [11] and in [12] was “inactive” in each case.

As for `BrCC(Br)c1ccccc1` (stereo unspecified), the Potency entry in test [1], in test [2], in [3], in [4], in [7] and in test [9] was “inactive” throughout. In test [12], the Potency result is “inactive”.

For the compound `CCOP(=O)(NC(C)C)Oc1ccc(SC)c(C)c1` (stereo unspecified), the Potency entry in test [1], in [2] and in test [13] was “inactive” each time. Also, the result in test [14] was inactive.

Consider `COc1ccc([N+](=O)[O-])cc1O`, for which the Potency entry in [1], in test [2], in [3], in test [4], in test [5] and in test [6] was “inactive” throughout. Also, the Potency result in test [7], in test [9] and in test [12] was “inactive” in each case.

With `[Cl][Sn]([c]1ccccc1)([c]1ccccc1)[c]1ccccc1`, the Potency in [1] is 0.585 µM (active); in test [2], 4.61 µM (active); in test [3] it was 0.092 µM (active); in [4], 1.16 µM (active); in [5] it was 6.01 µM (active); in test [7], 2.06 µM (active). In addition, the Potency in test [15] was 0.206 µM (active); in test [10], 0.82 µM (active). Also, the activation in [8] is -23.6% [at 19 µM].

As for `N#Cc1ccccc1Cl`, the Potency result in test [1], in test [2], in test [3], in test [4], in [5] and in [6] was “inactive” throughout. Besides, the Potency result in test [7], in test [9], in [11] and in [12] was “inactive” in each case.

In the case of `CCOC(=O)c1ccccc1S(=O)(=O)NC(=O)Nc1nc(Cl)cc(OC)n1`, the Potency entry in [1], in test [2], in [3], in test [4], in [5] and in [7] was “inactive” throughout. Also, the Potency result in test [15], in test [8], in test [9] and in test [12] was “inactive” in each case.

`OC(Cc1ccccc1Cl)(Cn1cncn1)C1(Cl)CC1` (stereo unspecified): the Potency result in [1], in [2], in [3], in test [5], in test [7] and in test [15] was “inactive” throughout. Further, the Potency entry in [9] and in test [12] was “inactive” in each case. The Potency in [10] is 54.5 µM (active).

Regarding `CCOCCOC(C)=O`, the Potency entry in test [1], in test [2], in test [13], in test [16], in [18] and in [19] was “inactive” in each case. For the same compound, the Potency result in test [4], in test [5], in test [6], in test [7], in test [9] and in test [11] was “inactive” throughout. For the same compound, the Potency entry in test [12] was “inactive”. For the same compound, the compound was called inactive in test [14], in [17] and in [20].

Turning to `CCCCCCCCCC[N+](C)(C)CCCCCCCCCC`, the Potency in test [1] is 15.5 µM (active); in test [2] it was 61.1 µM (active); in test [3], 12.2 µM (active); in test [4], 43.3 µM (active); in test [7] it was 24.3 µM (active); in [15], 27.3 µM (active). Further, the Potency in [9] is 27.3 µM (active). Moreover, the Potency result in [5], in test [8] and in [12] was “inactive” throughout.

Turning to `ClC1=C(Cl)[C@]2(Cl)[C@@H]3[C@@H](Cl)[C@H](Cl)C[C@@H]3[C@@]1(Cl)C2(Cl)Cl`, the Potency entry in test [1], in test [2], in [3], in test [4], in test [5] and in test [7] was “inactive” in each case. Besides, the Potency result in [15], in test [8], in test [9] and in [10] was “inactive” each time.

Source of the values: PubChem BioAssay (Tox21).
